Measurements from PubChem BioAssay (EPA / NIEHS).
Activity calls are given as the source filed them. The calls were made as follows: active = hit-call score of the fitted dose curve at least 0.9, where 1 is the maximum; inactive = score below 0.9.

Tests used:
[1] = read-out: Human Leukocyte Antigen - DR isotype (HLADR), HLA-DRA (gene 3122); assay: BSK_BE3C_HLADR: BioMAP Diversity Plus: BE3C Assay for Human Leukocyte Antigen - DR isotype (HLADR) Biomarker Activity (AID 2283032); details: primary human bronchial epithelial cells; actives raise or lower the signal
How it was run: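 Primary human bronchial epithelial cells (BE3C); 24 h chemical exposure; HLA-DR by ELISA; bidirectional curve fit vs DMSO baseline.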

[2] = read-out: Interferon-gamma inducible Protein 10 (IP10), CXCL10 (gene 3627); assay: BSK_BE3C_IP10: BioMAP Diversity Plus: BE3C Assay for Interferon-gamma inducible Protein 10 (IP10) Biomarker Activity (AID 2283034); details: primary human bronchial epithelial cells; actives raise or lower the signal
How it was run: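 ELISA readout of IP-10 in BE3C system: primary human bronchial epithelial cells, 24 h post-dosing; bidirectional curve fit vs DMSO baseline.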

[3] = read-out: Monokine induced gamma interferon (MIG), CXCL9 (gene 4283); assay: BSK_BE3C_MIG: BioMAP Diversity Plus: BE3C Assay for Monokine induced gamma interferon (MIG) Biomarker Activity (AID 2283035); details: primary human bronchial epithelial cells; actives raise or lower the signal
How it was run: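 Dose cells (human primary bronchial epithelial), incubate 24 h, quantify MIG by ELISA, then fit concentration–response in both directions relative to DMSO control.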

[4] = read-out: Transforming growth factor beta 1 (TGFb1), TGFB1 (gene 7040); assay: BSK_BE3C_TGFb1: BioMAP Diversity Plus: BE3C Assay for Transforming growth factor beta 1 (TGFb1) Biomarker Activity (AID 2283036); details: primary human bronchial epithelial cells; actives raise or lower the signal
How it was run: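 Read-out: ELISA for TGF-b1 in primary human bronchial epithelial cultures, 24 h post-dose. Bidirectional curve fitting vs DMSO control; gain or loss of signal both scored.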

[5] = read-out: Plasminogen activator inhibitor-1 (PAI1), SERPINE1 (gene 5054); assay: BSK_BE3C_PAI1: BioMAP Diversity Plus: BE3C Assay for Plasminogen activator inhibitor-1 (PAI1) Biomarker Activity (AID 2283037); details: primary human bronchial epithelial cells; actives raise or lower the signal
How it was run: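 ELISA read-out of PAI-1 from human bronchial epithelial primary cells, 24 h post-dosing; bidirectional curve fit vs DMSO baseline, gain or loss of signal scored.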

[6] = read-out: urokinase plasminogen activator (uPA), PLAU (gene 5328); assay: BSK_BE3C_uPA: BioMAP Diversity Plus: BE3C Assay for urokinase plasminogen activator (uPA) Biomarker Activity (AID 2283038); details: primary human bronchial epithelial cells; actives raise or lower the signal
How it was run: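 Primary human bronchial epithelial cells, uPA measured by ELISA 24 h after dosing. Bidirectional change relative to DMSO; cytotoxicity checked in parallel cultures by sulforhodamine B total-protein staining.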

[7] = read-out: Urokinase-type plasminogen activator receptor (uPAR), PLAUR (gene 5329); assay: BSK_BE3C_uPAR: BioMAP Diversity Plus: BE3C Assay for Urokinase-type plasminogen activator receptor (uPAR) Biomarker Activity (AID 2283039); details: primary human bronchial epithelial cells; actives raise or lower the signal
How it was run: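 ELISA readout of uPAR on human lung primary bronchial epithelial cells, 24 h post-dosing. Bidirectional curve fit relative to DMSO vehicle baseline; gain or loss of signal both scored.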

[8] = read-out: Interleukin-6 (IL6), IL6 (gene 3569); assay: BSK_CASM3C_IL6: BioMAP Diversity Plus: CASM3C Assay for Interleukin-6 (IL6) Biomarker Activity for (AID 2283040); details: primary human coronary artery smooth muscle cells; actives raise or lower the signal
[9] = read-out: Tissue plasminogen activator (tPA), PLAT (gene 5327); assay: BSK_BE3C_tPA: BioMAP Diversity Plus: BE3C Assay for Tissue plasminogen activator (tPA) Biomarker Activity (AID 2283041); details: primary human bronchial epithelial cells; actives raise or lower the signal
How it was run: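 ELISA read-out of tPA on human primary bronchial epithelial cells, 24 h post-dosing; bidirectional fit vs DMSO negative control/baseline.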

[10] = read-out: Interleukin-8 (IL8), CXCL8 (gene 3576); assay: BSK_CASM3C_IL8: BioMAP Diversity Plus: CASM3C Assay for Interleukin-8 (IL8) Biomarker Activity (AID 2283042); details: primary human coronary artery smooth muscle cells; actives raise or lower the signal;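 also: IL-8 protein level quantified by ELISA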
[11] = read-out: Human Leukocyte Antigen - DR isotype (HLADR), HLA-DRA (gene 3122); assay: BSK_CASM3C_HLADR: BioMAP Diversity Plus: CASM3C Assay for Human Leukocyte Antigen - DR isotype (HLADR) Biomarker Activity (AID 2283043); details: primary human coronary artery smooth muscle cells; actives raise or lower the signal;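 also: cell-surface HLA-DR protein level quantified by ELISA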
[12] = read-out: Macrophage colony-stimulating factor (MCSF), CSF1 (gene 1435); assay: BSK_CASM3C_MCSF: BioMAP Diversity Plus: CASM3C Assay for Macrophage colony-stimulating factor (MCSF) Biomarker Activity (AID 2283044); details: primary human coronary artery smooth muscle cells; actives raise or lower the signal;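 also: M-CSF protein amount quantified by ELISA after 24 h exposure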
[13] = read-out: Low-density lipoprotein receptor (LDLR), LDLR (gene 3949); assay: BSK_CASM3C_LDLR: BioMAP Diversity Plus: CASM3C Assay for Low-density lipoprotein receptor (LDLR) Biomarker Activity (AID 2283045); details: primary human coronary artery smooth muscle cells; actives raise or lower the signal;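 also: LDLR protein level on the cell surface quantified by ELISA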
[14] = read-out: Monocyte Chemoattractant Protein-1 (MCP1), CCL2 (gene 6347); assay: BSK_CASM3C_MCP1: BioMAP Diversity Plus: CASM3C Assay for Monocyte Chemoattractant Protein-1 (MCP1) Biomarker Activity (AID 2283046); details: primary human coronary artery smooth muscle cells; actives raise or lower the signal;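 also: MCP-1 level quantified by ELISA 24 h after dosing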
[15] = BSK_CASM3C_Proliferation: Cell Proliferation Assessment in the BioMAP Diversity Plus: CASM3C Assay (AID 2283047); details: primary human coronary artery smooth muscle cells;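 also: sulforhodamine B total protein stain as relative cell number at 560 nm; sub-confluent cells exposed 48 h before staining; fitted both ways against DMSO so gain or loss of cell number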
[16] = read-out: Monokine induced gamma interferon (MIG), CXCL9 (gene 4283); assay: BSK_CASM3C_MIG: BioMAP Diversity Plus: CASM3C Assay for Monokine induced gamma interferon (MIG) Biomarker Activity (AID 2283048); details: primary human coronary artery smooth muscle cells; actives raise or lower the signal;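 also: MIG protein level measured by ELISA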
[17] = read-out: serum amyloid A (SAA), SAA1 (gene 6288); assay: BSK_CASM3C_SAA: BioMAP Diversity Plus: CASM3C Assay for serum amyloid A (SAA) Biomarker Activity (AID 2283049); details: primary human coronary artery smooth muscle cells; actives raise or lower the signal;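 also: SAA protein level quantified by ELISA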
[18] = BSK_CASM3C_SRB: Viability Assessment in the BioMAP Diversity Plus: CASM3C Assay (AID 2283050); details: primary human coronary artery smooth muscle cells;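 also: total protein by SRB staining as cytotoxicity measure in parallel cultures; cells exposed to compound for 24 h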
[19] = read-out: Thrombomodulin, THBD (gene 7056); assay: BSK_CASM3C_Thrombomodulin: BioMAP Diversity Plus: CASM3C Assay for Thrombomodulin Biomarker Activity (AID 2283051); details: primary human coronary artery smooth muscle cells; actives raise or lower the signal;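 also: thrombomodulin protein level measured by ELISA 24 h after dosing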
[20] = read-out: Vascular cell adhesion molecule 1 (VCAM1), VCAM1 (gene 7412); assay: BSK_4H_VCAM1: BioMAP Diversity Plus: 4H Assay for Vascular cell adhesion molecule 1 (VCAM1) Biomarker Activity (AID 2283033); details: primary human endothelial cells (HUVEC); actives raise or lower the signal;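 also: cell-surface VCAM-1 protein measured by ELISA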
How it was run: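 HUVEC, 24 h post-dose; VCAM-1 by ELISA. Bidirectional curve fit vs DMSO baseline. Parallel SRB total-protein stain (0.1% SRB after 10% TCA fixation, 560 nm) for cytotoxicity.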

Measured: AC50

C#CCOC(=O)/C=C(C)/C=C/CC(C)CCCC(C)C (stereo not given)
active: [2] 1.32 µM | [11] 3.97 µM
not listed: [20]
inactive: all other assays above

COCC(=O)N(c1c(C)cccc1C)[C@H](C)C(=O)OC
not listed: [20]
inactive: all other assays above

CCCCCCCCCCCCc1cccc(S(=O)(=O)O)c1
active: [1] 17.6 µM | [2] 13 µM | [3] 30.1 µM | [4] 5.79 µM | [5] 23.7 µM | [6] 28.4 µM | [7] 29.1 µM | [9] 3.92 µM
not listed: [20]
inactive: all other assays above

Cc1ccc(OP(=O)(Oc2ccc(C)cc2C)Oc2ccc(C)cc2C)c(C)c1
active: [5] 6.01 µM | [9] 3.86 µM | [12] 0.0882 µM
not listed: [2]
inactive: all other assays above

COc1ccccc1N
not listed: [6]
inactive: all other assays above

CC(C=O)Cc1ccc2c(c1)OCO2 (stereo not given)
not listed: [2] | [6]
inactive: all other assays above

CCOP(=S)(OCC)SCS(=O)(=O)C(C)(C)C
not listed: [2] | [6] | [20]
inactive: all other assays above
